The supplement of paper PMC10849652
The full data set covers some 7,900 targets. This sample favours those with a hit. About 0.6% of all pairs of compound and target were hits.

Columns and labels:
Assay in all cases: log2 fold change, soluble protein after heating vs DMSO (PISA); higher = thermal stabilisation; K562 cells, 10 uM, 30 min; active = over 0.2 and 3.5 SD of the protein, either way, in both replicates (recomputed)
saracatinib = compound: CN1CCN(CCOc2cc(OC3CCOCC3)c3c(Nc4c(Cl)ccc5c4OCO5)ncnc3c2)CC1 [saracatinib]
Method in brief: (§1)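 Thermal stability values are relative to control samples and come from duplicates. They are expressed as log2 fold changes. For measurement, K562 cells (2×10^6 cells/mL) received 10 μM compound for 30 min, and aliquots were heated for 3 min over 48°C-58°C, pooled, and extracted at 4°C in PBS with 0.5% NP-40. Soluble protein, the supernatant after 21,000xg for 90 min, was quantified by TMTpro 16plex LC-MS/MS with equalised channel sums.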

sotrastaurin = compound: CN1CCN(c2nc(C3=C(c4c[nH]c5ccccc45)C(=O)NC3=O)c3ccccc3n2)CC1 [sotrastaurin]
Method in brief: as §1

alvocidib = compound: CN1CC[C@H](c2c(O)cc(O)c3c(=O)cc(-c4ccccc4Cl)oc23)[C@H](O)C1 [alvocidib]
Method in brief: as §1

Tubastatin A = compound: CN1CCc2c(c3ccccc3n2Cc2ccc(C(=O)NO)cc2)C1 [Tubastatin A]
Method in brief: as §1

[1] = compound: CNC(=O)C1=CC=CC=C1NC2=NC(=NC=C2Cl)NC3=C(C=C(C=C3)N4CCOCC4)OC
Method in brief: as §1

defactinib = compound: CNC(=O)c1ccc(Nc2ncc(C(F)(F)F)c(NCc3nccnc3N(C)S(C)(=O)=O)n2)cc1 [defactinib]
Method in brief: as §1

rucaparib = compound: CNCc1ccc(-c2[nH]c3cc(F)cc4c3c2CCNC4=O)cc1 [rucaparib]
Method in brief: as §1

[2] = compound: CNc1nc(-c2ccc3c(N)n[nH]c3c2)cc(N2C[C@@H](C(=O)NC3CCCCC3)CC[C@H]2C)n1
Method in brief: as §1

encorafenib = compound: COC(=O)N[C@@H](C)CNc1nccc(-c2cn(C(C)C)nc2-c2cc(Cl)cc(NS(C)(=O)=O)c2F)n1 [encorafenib]
Method in brief: as §1

[3] = compound: COC(=O)[C@H](CCSC)NC(=O)C1=C(C=C(C=C1)NC[C@H](CS)N)C2=CC=CC=C2
Method in brief: as §1

Measured: log2 fold change

RUFY1 (UniProt Q96T51)
inactive: saracatinib -0.037 | sotrastaurin -0.174 | alvocidib -0.041 | Tubastatin A -0.012 | [1] 0.045 | defactinib -0.071 | rucaparib 0.032 | [2] -0.09 | encorafenib 0.077 | [3] -0.02

SELENOH (UniProt Q8IZQ5)
Sequence of UniProt Q8IZQ5 (Q8IZQ5 whole entry, looked up): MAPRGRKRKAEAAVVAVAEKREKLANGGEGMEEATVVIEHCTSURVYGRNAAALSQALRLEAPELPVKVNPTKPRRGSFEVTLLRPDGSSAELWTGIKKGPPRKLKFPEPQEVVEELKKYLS
inactive: saracatinib 0.124 | sotrastaurin -0.171 | alvocidib 0.066 | Tubastatin A 0.032 | [1] -0.063 | defactinib -0.026 | rucaparib -0.011 | [2] 0.022 | encorafenib 0.011 | [3] -0.038

RAPGEF4 (UniProt Q8WZA2)
Sequence of UniProt Q8WZA2 (Q8WZA2 whole entry, looked up): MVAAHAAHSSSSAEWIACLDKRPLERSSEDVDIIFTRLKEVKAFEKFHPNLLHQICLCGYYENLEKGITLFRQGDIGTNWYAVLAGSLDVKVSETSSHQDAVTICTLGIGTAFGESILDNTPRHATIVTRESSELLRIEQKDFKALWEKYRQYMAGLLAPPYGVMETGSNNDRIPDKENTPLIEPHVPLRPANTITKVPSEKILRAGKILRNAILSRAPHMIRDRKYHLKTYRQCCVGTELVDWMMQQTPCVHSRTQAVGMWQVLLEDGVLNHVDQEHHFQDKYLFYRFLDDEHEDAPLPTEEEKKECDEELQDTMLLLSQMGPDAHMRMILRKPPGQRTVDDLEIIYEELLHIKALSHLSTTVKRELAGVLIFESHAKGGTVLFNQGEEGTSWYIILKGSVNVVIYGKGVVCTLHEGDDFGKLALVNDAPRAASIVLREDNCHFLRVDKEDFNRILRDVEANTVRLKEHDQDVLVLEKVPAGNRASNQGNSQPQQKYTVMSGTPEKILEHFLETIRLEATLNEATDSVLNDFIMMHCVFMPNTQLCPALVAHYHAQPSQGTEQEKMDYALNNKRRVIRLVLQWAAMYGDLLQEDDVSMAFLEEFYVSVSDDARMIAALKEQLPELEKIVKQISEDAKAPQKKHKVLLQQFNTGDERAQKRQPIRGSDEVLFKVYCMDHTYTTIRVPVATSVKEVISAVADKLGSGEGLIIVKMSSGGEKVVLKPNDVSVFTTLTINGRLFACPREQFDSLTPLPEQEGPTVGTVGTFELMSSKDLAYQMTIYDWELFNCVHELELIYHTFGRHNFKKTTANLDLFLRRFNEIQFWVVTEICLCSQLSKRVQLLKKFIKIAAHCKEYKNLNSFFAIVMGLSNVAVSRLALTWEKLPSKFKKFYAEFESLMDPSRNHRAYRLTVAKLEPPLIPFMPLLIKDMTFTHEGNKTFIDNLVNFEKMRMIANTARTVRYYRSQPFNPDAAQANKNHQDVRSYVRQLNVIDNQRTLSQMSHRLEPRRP
inactive: saracatinib 0.045 | sotrastaurin -0.033 | alvocidib 0.04 | Tubastatin A 0.333 | [1] -0.114 | defactinib -0.057 | rucaparib -0.063 | [2] 0.083 | encorafenib 0.059 | [3] -0.123

SCG3 (UniProt Q8WXD2)
inactive: saracatinib 0.191 | sotrastaurin 0.038 | alvocidib 0.106 | Tubastatin A 0.021 | [1] 0.091 | defactinib -0.163 | rucaparib 0.046 | [2] -0.113 | encorafenib -0.069 | [3] 0.062

SLC12A9 (UniProt Q9BXP2)
inactive: saracatinib 0.102 | sotrastaurin 0.016 | alvocidib -0.094 | Tubastatin A -0.09 | [1] -0.016 | defactinib -0.043 | rucaparib -0.073 | [2] -0.068 | encorafenib -0.017 | [3] -0.01

SKP1 (UniProt P63208)
Sequence of UniProt P63208 (P63208 whole entry, looked up): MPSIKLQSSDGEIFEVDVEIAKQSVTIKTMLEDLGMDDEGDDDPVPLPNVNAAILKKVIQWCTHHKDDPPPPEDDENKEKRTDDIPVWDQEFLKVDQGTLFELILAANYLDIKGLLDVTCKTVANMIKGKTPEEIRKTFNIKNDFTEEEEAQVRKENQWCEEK
inactive: saracatinib 0.157 | sotrastaurin -0.023 | alvocidib -0.032 | Tubastatin A 0.002 | [1] 0.165 | defactinib 0.066 | rucaparib -0.051 | [2] 0.028 | encorafenib -0.005 | [3] 0.072

RBM25 (UniProt P49756)
inactive: saracatinib -0.025 | sotrastaurin -0.109 | alvocidib -0.133 | Tubastatin A 0.058 | [1] -0.164 | rucaparib 0.03 | [2] -0.091 | encorafenib -0.094 | [3] 0.014
active: defactinib -0.24

RCOR3 isoform 3 (UniProt Q9P2K3)
inactive: saracatinib -0.142 | sotrastaurin -0.011 | alvocidib -0.15 | Tubastatin A 0.142 | [1] -0.019 | defactinib -0.073 | rucaparib 0.075 | [2] -0.044 | encorafenib 0.026 | [3] -0.062

SFXN5 (UniProt Q8TD22)
Sequence of UniProt Q8TD22 (Q8TD22 whole entry, looked up): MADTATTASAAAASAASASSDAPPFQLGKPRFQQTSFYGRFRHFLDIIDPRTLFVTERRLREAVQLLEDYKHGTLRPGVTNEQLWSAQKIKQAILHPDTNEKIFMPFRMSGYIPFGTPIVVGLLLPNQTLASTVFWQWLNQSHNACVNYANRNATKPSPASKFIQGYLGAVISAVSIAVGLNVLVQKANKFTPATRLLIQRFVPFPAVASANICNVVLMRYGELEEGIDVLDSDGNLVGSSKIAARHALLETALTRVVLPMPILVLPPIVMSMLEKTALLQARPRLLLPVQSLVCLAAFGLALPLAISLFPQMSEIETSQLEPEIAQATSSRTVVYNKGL
inactive: saracatinib 0.106 | sotrastaurin -0.014 | alvocidib -0.098 | Tubastatin A -0.053 | [1] 0.019 | defactinib 0.017 | rucaparib -0.043 | [2] -0.038 | encorafenib -0.053 | [3] 0.045

SACM1L (UniProt Q9NTJ5)
inactive: saracatinib 0.004 | sotrastaurin 0.003 | alvocidib -0.098 | Tubastatin A -0.026 | [1] 0.042 | defactinib -0.08 | rucaparib -0.062 | [2] 0.007 | encorafenib 0.034 | [3] -0.046

RBM8A (UniProt Q9Y5S9)
inactive: saracatinib 0.011 | sotrastaurin -0.002 | alvocidib 0.188 | Tubastatin A 0.045 | [1] -0.032 | defactinib 0.075 | rucaparib -0.043 | [2] -0.006 | encorafenib 0.025 | [3] 0.012

SIDT2 isoform 2 (UniProt Q8NBJ9)
inactive: saracatinib 0.08 | sotrastaurin 0.024 | alvocidib 0.047 | Tubastatin A -0.083 | [1] 0.104 | defactinib -0.064 | rucaparib -0.002 | [2] -0.088 | encorafenib -0.053 | [3] -0.176

SAMSN1 isoform 3 (UniProt Q9NSI8)
inactive: saracatinib -0.023 | sotrastaurin -0.081 | alvocidib -0.058 | Tubastatin A 0.036 | [1] 0.002 | defactinib -0.051 | rucaparib -0.003 | [2] -0.029 | encorafenib 0.046 | [3] 0.024

RPP14 (UniProt O95059)
Sequence of UniProt O95059 (O95059 whole entry, looked up): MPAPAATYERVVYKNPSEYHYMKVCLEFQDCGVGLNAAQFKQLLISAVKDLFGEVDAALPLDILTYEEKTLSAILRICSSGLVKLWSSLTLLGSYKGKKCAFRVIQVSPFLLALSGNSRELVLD
inactive: saracatinib 0.064 | sotrastaurin -0.01 | alvocidib 0.007 | Tubastatin A 0.059 | [1] -0.039 | defactinib 0.012 | rucaparib 0.004 | [2] -0.029 | encorafenib 0.046 | [3] -0.034

RAB9A (UniProt P51151)
Sequence of UniProt P51151 (P51151 whole entry, looked up): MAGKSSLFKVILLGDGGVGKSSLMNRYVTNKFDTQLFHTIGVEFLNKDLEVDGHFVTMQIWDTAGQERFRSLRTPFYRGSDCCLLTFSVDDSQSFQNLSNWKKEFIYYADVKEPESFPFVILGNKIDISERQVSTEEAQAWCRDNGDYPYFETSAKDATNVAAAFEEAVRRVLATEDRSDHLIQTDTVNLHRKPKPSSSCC
inactive: saracatinib 0.015 | sotrastaurin 0.02 | alvocidib -0.04 | Tubastatin A -0.018 | [1] -0.054 | defactinib 0 | rucaparib -0.017 | [2] -0.02 | encorafenib -0.012 | [3] -0.013

REL (UniProt Q04864)
inactive: saracatinib -0.028 | sotrastaurin -0.049 | alvocidib -0.059 | Tubastatin A 0.008 | [1] 0.052 | defactinib -0.12 | rucaparib 0.089 | [2] -0.013 | encorafenib -0.046 | [3] -0.016

RPL38 (UniProt P63173)
inactive: saracatinib -0.018 | sotrastaurin 0.01 | alvocidib 0.088 | Tubastatin A 0.014 | [1] 0.027 | defactinib 0.126 | rucaparib 0.093 | [2] 0.044 | encorafenib 0.003 | [3] 0.037

SEC16A isoform 5 (UniProt O15027)
inactive: saracatinib -0.08 | sotrastaurin -0.049 | alvocidib 0.028 | Tubastatin A 0.052 | [1] -0.085 | defactinib -0.016 | rucaparib 0.22 | [2] 0.09 | encorafenib 0.119 | [3] -0.018

SAAL1 (UniProt Q96ER3)
inactive: saracatinib 0.001 | sotrastaurin -0.044 | Tubastatin A -0.089 | [1] 0.042 | defactinib 0.203 | rucaparib 0.031 | [2] -0.069 | encorafenib 0.017 | [3] -0.031
active: alvocidib 0.355

RPS3A (UniProt P61247)
inactive: saracatinib -0.034 | sotrastaurin 0.015 | alvocidib 0.171 | Tubastatin A 0.075 | [1] 0.105 | defactinib 0.192 | rucaparib 0.101 | [2] 0.069 | encorafenib 0.047 | [3] -0.018

SETMAR (UniProt Q53H47)
Sequence of UniProt Q53H47 (Q53H47 whole entry, looked up): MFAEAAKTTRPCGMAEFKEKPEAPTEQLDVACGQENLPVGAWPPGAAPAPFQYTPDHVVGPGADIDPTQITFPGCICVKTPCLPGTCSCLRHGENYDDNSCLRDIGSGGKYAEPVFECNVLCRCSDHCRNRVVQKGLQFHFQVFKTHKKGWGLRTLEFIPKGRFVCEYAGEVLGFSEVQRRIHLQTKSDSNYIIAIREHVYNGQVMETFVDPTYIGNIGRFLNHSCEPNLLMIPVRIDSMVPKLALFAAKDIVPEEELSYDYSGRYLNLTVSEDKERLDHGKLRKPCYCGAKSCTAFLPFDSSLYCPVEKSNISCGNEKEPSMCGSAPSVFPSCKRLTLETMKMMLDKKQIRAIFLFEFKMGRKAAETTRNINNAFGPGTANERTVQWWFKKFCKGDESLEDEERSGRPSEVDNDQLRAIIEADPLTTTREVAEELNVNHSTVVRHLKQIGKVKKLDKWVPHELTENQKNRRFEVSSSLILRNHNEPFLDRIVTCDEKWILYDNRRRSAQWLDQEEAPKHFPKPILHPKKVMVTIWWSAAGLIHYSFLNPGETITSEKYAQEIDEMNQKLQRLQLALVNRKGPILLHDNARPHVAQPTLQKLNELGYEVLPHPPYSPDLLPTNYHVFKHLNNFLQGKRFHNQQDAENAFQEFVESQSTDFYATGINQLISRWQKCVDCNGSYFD
inactive: saracatinib -0.007 | sotrastaurin -0.132 | alvocidib -0.029 | Tubastatin A -0.402 | [1] 0.006 | defactinib -0.026 | rucaparib -0.004 | [2] 0.005 | encorafenib 0.198 | [3] -0.084

RPRD1B (UniProt Q9NQG5)
Sequence of UniProt Q9NQG5 (Q9NQG5 whole entry, looked up): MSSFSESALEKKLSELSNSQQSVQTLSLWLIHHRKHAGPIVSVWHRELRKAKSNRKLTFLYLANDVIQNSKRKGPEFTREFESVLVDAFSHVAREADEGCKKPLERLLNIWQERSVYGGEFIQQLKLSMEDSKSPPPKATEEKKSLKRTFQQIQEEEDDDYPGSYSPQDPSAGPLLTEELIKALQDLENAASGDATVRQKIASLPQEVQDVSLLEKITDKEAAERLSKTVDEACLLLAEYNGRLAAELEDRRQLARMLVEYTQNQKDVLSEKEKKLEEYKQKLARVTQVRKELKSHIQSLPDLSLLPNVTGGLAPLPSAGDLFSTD
inactive: saracatinib -0.014 | sotrastaurin -0.126 | alvocidib -0.082 | Tubastatin A -0.039 | [1] 0.055 | defactinib -0.09 | rucaparib -0.116 | [2] -0.011 | encorafenib 0.04 | [3] -0.004

RSRC2 (UniProt Q7L4I2)
inactive: saracatinib 0.015 | sotrastaurin 0.049 | alvocidib 0.055 | Tubastatin A -0.055 | [1] -0.125 | defactinib -0.048 | rucaparib -0.004 | [2] -0.016 | encorafenib -0.005 | [3] 0.024

RTF2 (UniProt Q9BY42)
inactive: saracatinib -0.021 | sotrastaurin -0.007 | alvocidib -0.01 | Tubastatin A 0.099 | [1] 0.083 | defactinib -0.151 | rucaparib 0.027 | [2] -0.142 | encorafenib 0.058 | [3] -0.045

RSF1 (UniProt Q96T23)
active: defactinib -0.407
inactive: saracatinib 0 | sotrastaurin -0.209 | alvocidib -0.188 | Tubastatin A 0.181 | [1] 0.035 | rucaparib 0.026 | [2] 0.048 | encorafenib 0.029 | [3] -0.086

RUFY3 isoform 3 (UniProt Q7L099)
Sequence of UniProt Q7L099 (Q7L099 whole entry, looked up): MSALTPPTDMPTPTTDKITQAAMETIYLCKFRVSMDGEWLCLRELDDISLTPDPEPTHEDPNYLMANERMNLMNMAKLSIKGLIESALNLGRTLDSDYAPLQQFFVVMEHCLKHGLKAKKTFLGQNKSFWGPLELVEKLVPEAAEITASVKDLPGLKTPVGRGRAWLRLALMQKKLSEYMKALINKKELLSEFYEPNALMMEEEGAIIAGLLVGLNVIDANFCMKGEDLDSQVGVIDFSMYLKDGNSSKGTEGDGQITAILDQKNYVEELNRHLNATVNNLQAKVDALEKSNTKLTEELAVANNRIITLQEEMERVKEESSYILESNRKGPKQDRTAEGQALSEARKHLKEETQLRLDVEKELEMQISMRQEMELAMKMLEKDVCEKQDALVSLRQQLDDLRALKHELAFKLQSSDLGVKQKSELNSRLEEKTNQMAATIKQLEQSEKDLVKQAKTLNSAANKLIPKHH
inactive: saracatinib -0.054 | sotrastaurin -0.036 | alvocidib -0.133 | Tubastatin A 0 | [1] -0.029 | defactinib -0.028 | rucaparib 0.105 | [2] -0.255 | encorafenib -0.017 | [3] -0.059

SEC23A (UniProt Q15436)
active: rucaparib 0.296
inactive: saracatinib 0.133 | sotrastaurin 0.008 | alvocidib -0.066 | Tubastatin A -0.008 | [1] -0.019 | defactinib -0.078 | [2] 0.037 | encorafenib -0.171 | [3] -0.035

SLC1A5 (UniProt Q15758)
Sequence of UniProt Q15758 (Q15758 whole entry, looked up): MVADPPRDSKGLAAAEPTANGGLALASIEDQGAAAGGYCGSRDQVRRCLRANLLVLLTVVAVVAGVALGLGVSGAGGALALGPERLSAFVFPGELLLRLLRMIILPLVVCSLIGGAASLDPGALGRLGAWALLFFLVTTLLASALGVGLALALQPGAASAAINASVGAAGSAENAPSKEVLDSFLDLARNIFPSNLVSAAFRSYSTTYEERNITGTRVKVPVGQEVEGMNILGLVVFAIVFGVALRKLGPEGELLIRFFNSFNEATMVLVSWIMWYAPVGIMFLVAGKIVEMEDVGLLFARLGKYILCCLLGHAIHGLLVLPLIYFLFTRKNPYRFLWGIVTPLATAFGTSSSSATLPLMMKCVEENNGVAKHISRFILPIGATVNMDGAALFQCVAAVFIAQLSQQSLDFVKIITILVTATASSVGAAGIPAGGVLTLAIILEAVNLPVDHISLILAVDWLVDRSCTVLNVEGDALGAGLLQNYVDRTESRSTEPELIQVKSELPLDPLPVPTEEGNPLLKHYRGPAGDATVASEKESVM
inactive: saracatinib 0 | sotrastaurin 0.064 | alvocidib -0.027 | Tubastatin A -0.023 | [1] -0.09 | defactinib -0.01 | rucaparib -0.015 | [2] 0.033 | encorafenib -0.045 | [3] 0.058

RALY (UniProt Q9UKM9)
Sequence of UniProt Q9UKM9 (Q9UKM9 whole entry, looked up): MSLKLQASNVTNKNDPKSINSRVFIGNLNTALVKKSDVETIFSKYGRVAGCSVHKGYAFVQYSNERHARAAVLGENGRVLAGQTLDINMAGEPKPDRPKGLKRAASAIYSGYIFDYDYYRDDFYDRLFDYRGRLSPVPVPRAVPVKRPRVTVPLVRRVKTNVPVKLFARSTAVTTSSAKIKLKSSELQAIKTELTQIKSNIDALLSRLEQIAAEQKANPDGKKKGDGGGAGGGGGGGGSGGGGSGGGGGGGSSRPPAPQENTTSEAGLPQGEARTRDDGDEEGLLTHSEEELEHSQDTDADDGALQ
inactive: saracatinib -0.091 | sotrastaurin -0.031 | alvocidib 0.041 | Tubastatin A 0.226 | [1] -0.01 | defactinib 0.089 | rucaparib 0.221 | [2] 0.066 | encorafenib 0.073 | [3] -0.021

RIC8A isoform 3 (UniProt Q9NPQ8)
Sequence of UniProt Q9NPQ8 (Q9NPQ8 whole entry, looked up): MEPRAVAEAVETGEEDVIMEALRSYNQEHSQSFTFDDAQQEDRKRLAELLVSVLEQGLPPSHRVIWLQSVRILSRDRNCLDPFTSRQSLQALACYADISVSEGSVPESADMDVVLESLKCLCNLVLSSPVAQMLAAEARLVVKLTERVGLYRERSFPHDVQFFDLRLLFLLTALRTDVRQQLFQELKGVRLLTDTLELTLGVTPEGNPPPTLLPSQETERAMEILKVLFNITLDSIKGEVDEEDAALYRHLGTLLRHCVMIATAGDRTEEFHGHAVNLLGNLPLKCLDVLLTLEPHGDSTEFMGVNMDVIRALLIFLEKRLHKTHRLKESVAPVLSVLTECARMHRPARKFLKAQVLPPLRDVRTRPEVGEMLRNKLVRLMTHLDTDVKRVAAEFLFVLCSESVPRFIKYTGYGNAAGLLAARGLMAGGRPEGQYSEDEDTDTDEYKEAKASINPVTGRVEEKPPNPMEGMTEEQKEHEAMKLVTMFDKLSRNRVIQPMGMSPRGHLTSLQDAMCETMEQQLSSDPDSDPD
inactive: saracatinib 0.008 | sotrastaurin -0.223 | alvocidib -0.157 | Tubastatin A 0.108 | [1] -0.096 | defactinib -0.175 | rucaparib 0.198 | [2] -0.087 | encorafenib 0.287 | [3] -0.12
